Only some compounds are listed: those with a hit (about 4.5% of all), similar ones and a draw of the others.
HTT promoter inh – HTT promoter inhibition. HEK293 HTT promoter firefly luciferase reporter, 24 h. Potency, µM (titrated, usually from 57.5 µM), inactives show top-dose activity change, negative = inhibition, most hits filed as inhibitors. 0.93% of 48,000 active. AID 1508623; also: potency is read from the fitted curve at half-maximal effect; nearly all actives have a fitted effect of over 50% in size
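Luminescence was read after Dual-Glo reagent and a 10 min room-temperature incubation. Values were normalized to vehicle (0% activity) and zero RLU (-100% activity). Reporter HEK293 cells had been exposed to compounds (up to 57.5 uM final) for 24 h.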
DRV1 agonist – activates human resolvin D1 receptor GPR32 | O75388 | activation, % at 76.9 µM | AID 1346428 | CHO-K1 GPR32 beta-arrestin PathHunter luminescence, 90 min; zero percent set by DMSO-only wells | 2.5% of 48,000 active;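 active = activation of at least 60% and not above a set upper limit, about 1 call in 100 departs from these limits; inconclusive = activation of 40% to 60%, or above that upper limit; inactive = activation under 40%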; also: 0% is about no effect
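Step 1: seed CHO-K1 GPR32 beta-arrestin cells, 2,500/well, overnight at 37 °C. Step 2: add compounds, 90 min at 37 °C. Step 3: detection reagent, 1 h ambient, then luminescence.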
SKOV3 invasion – blocks SKOV3ip1 adhesion and invasion in omental model; 0.1% of 46,000 active; Potency, µM (highest dose often 45.8 µM), without a hit: at the top dose activity change, negative = inhibition, hits mostly inhibitors; SKOV3ip1-GFP adhesion/invasion on 3D omental model, fluorescence;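 also: potency is read from the fitted curve at half-maximal effect; plate controls were DMSO wells for no effect and tomatine positive control wells for full effect; nearly all actives have a fitted effect of over 65% in size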
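Primary human omental fibroblast/mesothelial 3D culture pre-formed 48 h. SKOV3ip1-GFP cells added with compounds (0.36-46 umol/L), incubated 2 h RT/16 h 37 C, fixed; GFP cells quantified at 488/509 nm.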
HTT-AS act – HTT-AS promoter activation. Potency, µM (highest dose often 57.5 µM), for the others: top-dose activity change, positive = activation, actives largely listed as activators. 0.24% of 48,000 active. HEK293 HTT-AS promoter firefly luciferase reporter, 24 h; response scale: percent change from vehicle, -100% = no light; also: potency is read from the fitted curve at half-maximal effect; nearly all actives have a fitted effect of over 55% in size
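HEK293 Fluc reporter, 2,500 cells/well, 24 h pre-culture; cpds up to 57.5 uM final, 24 h 37 degrees C; Dual-Glo, 10 min RT; normalized vehicle = 0%, zero RLU = -100%.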
NTMT1 inhibitor – blocks human N-terminal methyltransferase 1 activity; 2.5% of 59,000 active; NTMT1 MTase-Glo SAH luminescence, purified enzyme; Potency, µM (top dose mostly 114 µM), inactives show top-dose activity change, negative = inhibition, hits mostly inhibitors;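 also: potency is read from the fitted curve at half-maximal effect; plate controls were DMSO vehicle for no effect and no enzyme for full effect; nearly all actives have a fitted effect of over 65% in size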
Target sequence (Q9BV86 whole entry, looked up): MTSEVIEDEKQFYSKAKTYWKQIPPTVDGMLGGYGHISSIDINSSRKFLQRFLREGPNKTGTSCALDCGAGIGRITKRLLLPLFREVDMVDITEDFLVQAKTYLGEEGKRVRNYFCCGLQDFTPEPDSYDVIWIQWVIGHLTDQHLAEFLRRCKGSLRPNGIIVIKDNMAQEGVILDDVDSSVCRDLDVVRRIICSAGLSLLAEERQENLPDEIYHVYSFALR
CLK4 inh – inhibits human CLK4 kinase in Kinase-Glo confirmation; AID 493204; 90% of 90 active; shares compounds with NTMT1 inhibitor; Potency, µM (highest dose often 76.9 µM), for inactives: at the highest dose activity, negative = inhibition, most hits filed as inhibitors; recombinant Clk4, Kinase-Glo ATP luminescence, 4.5 h
Sfp PPTase inh – Sfp PPTase inhibition, chemistry optimization. 78% of 230 active. shares compounds with NTMT1 inhibitor. AID 540350. purified Sfp PPTase enzyme activity, qHTS. Potency, µM (top dose mostly 114 µM), for inactives: top-dose activity change, negative = inhibition, usual class: inhibitors
Bsub HM489 growth – reduces growth of B. subtilis HM489 strain; AID 540353; 50% of 220 active; B. subtilis HM489 (acpS-) growth, BacTiter-Glo, 5 h; shares compounds with NTMT1 inhibitor; Potency, µM (titrated, usually from 114 µM), for inactives: at the top dose activity change, negative = inhibition, most hits filed as inhibitors
Sfp PPTase gel – inhibits B. subtilis Sfp PPTase in gel assay | shares compounds with NTMT1 inhibitor | purified Sfp PPTase, gel-based product detection | Potency, µM (top dose mostly 250 µM), without a hit: top-dose activity change, negative = inhibition, usual class: inhibitors | 54% of 220 active
Sfp inh gel – confirmation of Bacillus subtilis Sfp PPTase inhibitors; shares compounds with NTMT1 inhibitor; purified Sfp PPTase, gel-based product detection; Potency, µM (highest dose often 250 µM), inactives show top-dose activity change, negative = inhibition, most hits filed as inhibitors; 90% of 45 active; AID 602362
Sfp SAR2 – inhibits B. subtilis Sfp PPTase in second SAR round; shares compounds with NTMT1 inhibitor; purified Sfp enzyme, PPTase activity, qHTS; Potency, µM (top dose mostly 57.1 µM), inactives show at the top dose activity change, negative = inhibition, hits mostly inhibitors; 87% of 230 active; AID 602370
hGST A1-1 inh – inhibits hGST A1-1 in Sfp inhibitor counter-screen | shares compounds with NTMT1 inhibitor | hGST A1-1 enzyme activity counter-screen, qHTS | Potency, µM (titrated, usually from 114 µM), inactives show at the top dose activity change, negative = inhibition, hits mostly inhibitors | 55 tested, under 10 active
HSD17B4 counter – counter-screen for HPGD inhibitors: human HSD17B4 inhibition; shares compounds with NTMT1 inhibitor; purified HSD17B4, estradiol/NAD+, NADH fluorescence; Potency, µM (highest dose often 57.1 µM), for the others: top-dose activity change, negative = inhibition, actives largely listed as inhibitors; 10% of 230 active; AID 743187
ALDH1A1 inh – counter-screen for HPGD inhibitors: human ALDH1A1 inhibition; shares compounds with NTMT1 inhibitor; recombinant ALDH1A1, NADH fluorescence, propionaldehyde/NAD+; 93% of 230 active; AID 743195; Potency, µM (top dose mostly 57.1 µM), for inactives: at the top dose activity change, negative = inhibition, most hits filed as inhibitors
Target sequence (P00352 whole entry, looked up): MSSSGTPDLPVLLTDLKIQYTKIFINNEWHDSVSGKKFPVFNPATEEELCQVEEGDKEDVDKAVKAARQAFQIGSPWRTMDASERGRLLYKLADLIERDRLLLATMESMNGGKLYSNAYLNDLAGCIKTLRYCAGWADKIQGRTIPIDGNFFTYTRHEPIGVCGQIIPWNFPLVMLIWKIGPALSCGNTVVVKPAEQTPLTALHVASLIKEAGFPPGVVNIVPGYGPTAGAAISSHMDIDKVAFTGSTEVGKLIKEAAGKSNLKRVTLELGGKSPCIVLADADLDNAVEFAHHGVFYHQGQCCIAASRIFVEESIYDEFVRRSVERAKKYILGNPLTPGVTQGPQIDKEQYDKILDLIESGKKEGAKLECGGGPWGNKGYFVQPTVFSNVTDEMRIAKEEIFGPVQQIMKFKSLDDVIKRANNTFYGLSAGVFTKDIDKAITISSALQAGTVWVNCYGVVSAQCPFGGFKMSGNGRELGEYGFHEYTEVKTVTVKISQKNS
NNMT counter – human NNMT inhibition, NTMT1 counter-screen. shares compounds with NTMT1 inhibitor. NNMT MTase-Glo luminescence, SAH detection. Potency, µM (doses to about 57.1 µM), for inactives: at the top dose activity, negative = inhibition, actives largely listed as inhibitors. 10% of 120 active. AID 1645878
* hit, by the source's call; i = inactive; u = inconclusive; x = no result shown; ! = not confirmed by another sample; [ ] = dose if it differs, or a comment. Unless noted, calls follow the shape of the dose curve; as a rule, active = well fitted curve in the direction sought with a large enough effect; inconclusive = small, poorly fitted or top-dose-only effect, or another doubt; inactive = no such curve, though single readings can be large; an effect the other way counts as inactive or inconclusive.

SMILES | HTT promoter inh | DRV1 agonist | SKOV3 invasion | HTT-AS act | NTMT1 inhibitor | Sfp PPTase inh | Bsub HM489 growth | Sfp PPTase gel | Sfp SAR2 | HSD17B4 counter | ALDH1A1 inh | others
Cc1nc(CCNc2ncnc3ccc(-c4ccc5c(c4)OCO5)cc23)cs1 | x | x | x | x | -21% | x | x | x | x | x | x | CLK4 inh=0.065µM*
CCCCCCOc1ccc(C2C(=O)N(C3CCCCC3)CC(=O)N2CCC)cc1 (stereo not given) | -29% | -24 | -30% | -25% | 11% | x | x | x | x | x | x
CSc1ccc(CCNC(=O)c2ccc3c(c2)c(C)c(C)n3Cc2ccc(F)cc2)cc1 | -29% | -13 | 3% | -23% | -2% | x | x | x | x | x | x
COc1ccccc1NC(=O)c1c(NCc2ccc(OC)c(OC)c2OC)sc2c1CCC2 | -25% | -16 | 1% | -27% | u | x | x | x | x | x | x
Cc1ccc(F)cc1S(=O)(=O)N[C@@H]1CCN(Cc2ccc(OC(C)C)cc2)C1 | x | x | x | x | u | x | x | x | x | x | x | NNMT counter=-15%
Cc1ccnc(NC(=S)N2CCN(c3cc(F)cc(Cl)c3)CC2)c1 | x | x | x | x | x | 1.2µM* | 15µM* | 10µM* | 1.6µM* | -21% | 7.6µM*
C#C[C@]1(O)CC[C@@H]2[C@@H]3CCc4cc(O)ccc4[C@H]3CC[C@@]21C | -25% | x | -8% | -35% | u | x | x | x | x | x | x
CCOc1ccccc1CNS(=O)(=O)c1ccc(-c2cnc(C3CC3)o2)cc1 | u | 9 | -7% | -57% | 4% | x | x | x | x | x | x
Cc1ccnc(NC(=S)N2CCN(c3cc(C(F)(F)F)cc(C(F)(F)F)c3)CC2)c1 | x | x | x | x | u | 2.4µM* | 3.3µM* | 0.79µM* | 0.65µM* | 27µM* | 7.6µM* | Sfp inh gel=0.95µM*;hGST A1-1 inh=u
CC(C)(C)OC(=O)N1CCC(c2c(C(=O)NCc3ccccn3)cnn2-c2ccccc2)CC1 | -7% | -16 | 3% | -9% | 7% | x | x | x | x | x | x
c1ccc2c(c1)ncc1nncn12 | -2% | 0 | i | -11% | -4% | x | x | x | x | x | x
S=C(Nc1cc(Cl)ccn1)N1CCN(c2ccc(Cl)cc2Cl)CC1 | x | x | x | x | u | u | 5.9µM* | -20% | 36µM* | -4% | 24µM*
Cc1ccnc(N(C)C(=S)N2CCN(c3cccc(C(F)(F)F)c3)CC2)c1 | x | x | x | x | -5% | u | u | u | u | -18% | 19µM*
CCOC(=O)C1CCCN(C(=O)Cn2ncc3c(C)n(Cc4ccc(Cl)cc4)c(C)c3c2=O)C1 (stereo not given) | u | 1 | -1% | -24% | 5% | x | x | x | x | x | x
Cc1ccc(Nc2nc3c(S(=O)(=O)c4ccccc4)nnn3c3ccsc23)c(C)c1 | -11% | -1 | -2% | -15% | -2% | x | x | x | x | x | x
O=C(O)CSc1cc(NS(=O)(=O)c2ccc(Br)cc2)c2ccccc2c1O | x | x | x | x | 28µM* | x | x | x | x | x | x | NNMT counter=u
Cc1cc(-c2nnc3n2CCCCC3)c(C)n1-c1cccc(C#N)c1 | x | x | x | x | 18% | x | x | x | x | 0% | u
Cc1cc(C)nc(NC(=S)N2CCN(c3nccs3)CC2)c1 | x | x | x | x | u | u | -27% | 20µM*! | 4.1µM*! | -15% | 11µM*
Cc1ccc(CNc2ncnc3ccc(-c4ccc([C@@H](C)O)o4)cc23)o1 | x | x | x | x | u | x | x | x | x | x | x | CLK4 inh=0.18µM*

From PubChem
